In PubChem BioAssay AID709 (SRMLSC, 2007):
Out of some 65,000 compounds screened, about 3,600 (5.5%) were called active. What follows is part of a selection rich in actives, with near analogues and random picks from the rest. Values without a mark were called inactive.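 How the source made its calls: active means at 10 µM, mean starting fluorescence two-fold or more over control wells; inactive means the rest.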

Experiment: intrinsic fluorescence of library compounds, ex339/em460 – biochemical, MLSMR library, data from DPM-DC assay, artefact control, profiling panel (AID 709);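 further: signal is the first read of a kinetic run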
Settings: compound autofluorescence, ex339/em460 nm, NADH buffer; at 10 µM; hits give high values; 1 = no-compound wells, NADH background

Structure (SMILES) | fluorescence fold increase
O=C(Cn1cnc2c(nnn2-c2ccccc2)c1=O)N1CCC(Cc2ccccc2)CC1 | 1.07
CCOC(=O)c1nc(N)sc1C(=O)OCC | 1.12
CC1CN(c2cc(=O)n(Cc3ccc(F)cc3)c(=O)[nH]2)CC(C)O1 (stereo not given) | 1.08
CCCCNc1nc2ccccc2nc1NS(=O)(=O)c1cccs1 | 1.35
Cn1cccc1Cc1nnc(SCC(=O)NCCc2ccccc2)n1-c1ccc(F)cc1 | 1.12
Cc1cc(/C=N/n2cnnc2)c(C)n1-c1ccc2ncccc2c1 | 1.05
O=c1[nH]c(-c2ccccc2)c(-c2ccccc2)[nH]1 | 3.71 (active)
CN1CCN(S(=O)(=O)c2ccc3[nH]cc(C(=O)O)c(=O)c3c2)CC1 | 2.17 (active)
Cc1ccc(CCn2c3c(c4ccccc42)CN(C)CC3)cn1 | 1.12
COc1ccc(OC)c(CNC(=O)CCc2nc(-c3cccs3)no2)c1 | 1.09
COc1ccc2oc(=O)c(C(=O)N3CCN(c4ccccc4F)CC3)cc2c1 | 1.41
Cc1ccc(S(=O)(=O)c2c(N)n(C)c3nc4ccccc4nc23)cc1 | 3.95 (active)
COc1ccc(CNC2CCCCC2)cc1 | 1.1
CCOC(=O)c1ccc(NC(=O)CSc2ncccn2)cc1 | 1.02
Nc1nonc1-c1noc(-c2ccc(Br)o2)n1 | 1.07
CCCCCC(=O)Nc1ccc2oc(-c3ccncc3)nc2c1 | 3.72 (active)
CCC1(C)N(O)C(C)(C)C(c2ccc(OC)cc2)=[N+]1[O-] (stereo not given) | 1.08
O=c1c2ccccc2oc2nc(C3CCCCC3)n(Cc3ccco3)c(=O)c12 | 1.14
COc1ccc(CCNC(=O)c2ccc3c(c2)NC(=O)C(N2CCOCC2)S3)cc1OC (stereo not given) | 1.05
Cn1c(=O)[nH]c(=O)c2c1nc(Br)n2CCCCSc1nc2ccccc2o1 | 1.1
CCOC(=O)c1cc2n(c1C)-c1ccccc1C2=O | 1.02
CC(C)(C)OC(=O)c1c(N)n(CCCN2CCCC2=O)c2nc3ccccc3nc12 | 3.76 (active)
Cc1nn2c3ccccc3nc2n(C)c1=O | 0.93
O=C(CSc1nc2ncccc2[nH]1)Nc1ccc2c(c1)OCCO2 | 1.01
CCOC(=O)c1cc2cc(-c3c(C(=O)OCC)oc4cc(O)cc(O)c4c3=O)ccc2o1 | 1.11

Structure (SMILES) | fluorescence fold increase
Nc1cc(=O)nc(SCc2ccccc2)n1Cc1ccco1 | 1.05
COC(=O)c1ccc(OC(=O)c2nn(C)cc2Cl)c(OC)c1 | 1.11
COc1ccc(C2/C(=C(/O)c3ccc(OC(C)C)cc3)C(=O)C(=O)N2CCCN2CCOCC2)cc1 (stereo not given) | 1.01
O=c1cc(-c2ccccc2)nc(N2CCCCC2)[nH]1 | 1.26
Cc1cc(=O)n(C)c(=O)n1CCCNc1ccccc1 | 1.05
CCCC(=O)NC(C)C(c1cccs1)N1CCN(c2ccccc2)CC1 (stereo not given) | 0.99
COc1ccc(Cl)cc1S(=O)(=O)N1CCN(CC(=O)C(C)(C)C)CC1 | 0.9
COc1ccc(-n2ncc3c(N4CCc5ccccc54)ncnc32)cc1 | 3.76 (active)
COc1ccc(N2CCN(C(=O)CSc3nc4cc(OC)c(OC)cc4cc3C#N)CC2)cc1 | 1.03
Cc1nn2c3cc(N4CCOCC4)ccc3nc2c2ccccc12 | 1.11
COc1ccc(CCN(Cc2cc3cccc(C)c3[nH]c2=O)C(=O)N2CCCC2)cc1OC | 1.08
COc1ccc(-n2nnc3c(=O)n(CC(=O)N4CCC(Cc5ccccc5)CC4)cnc32)cc1 | 1.08
COc1cccc(-c2nnc(N(C)C(=O)c3ccno3)s2)c1 | 1.38
Cc1cc(N2CCCC2)n2nc(C)c(-c3ccccc3)c2n1 | 1.68
COc1c(O)cccc1-c1nnn(CCC(=O)OCC(=O)c2ccccc2)n1 | 1.07
CCn1nc(C(=O)OCC(=O)N2c3ccccc3CC2C)c2ccccc2c1=O (stereo not given) | 1.05
CCN1CCc2c(C#N)c(NCc3ccccc3)nc(NCCO)c2C1 | 2.3 (active)
CCOc1nc(OCC)nc(-n2cc(-c3ccccc3)nn2)n1 | 1.06
COc1ccccc1C1/C(=C(/O)c2ccc(OC(C)C)cc2)C(=O)C(=O)N1c1cc(C)on1 (stereo not given) | 1.06
CC(Cc1cccs1)NC(=O)NC1CCCCC1 (stereo not given) | 1.06
CCc1ccc(Nc2ncc3c(n2)CC(c2ccco2)CC3=O)cc1 (stereo not given) | 2.39 (active)
Cc1ccc(-n2nc3cc(Cl)c(NC(=O)c4ccco4)cc3n2)cc1 | 1.84
C=CCSc1nc2ccccc2[nH]1 | 1.11
Cc1ccc(C(=O)N2CCN(C3CCCCC3)CC2)s1 | 1.14
Cn1c(=O)[nH]c(=O)c2c1nc(CN1CCN(c3ccccc3F)CC1)n2CCc1ccccc1 | 1.09
